Results as given in PubChem BioAssay AID1159580 (chemical genetic matrix, 2015).
Where “and” joins values, the source holds several entries; their conditions need not be identical. Equal entries are not always repeated. About 2,000 (36%) of roughly 5,500 compounds were called active. Inconclusive results (about 18%) are left out. No stated cut-off is given here; in the data, active means normalized growth mostly below about 0.91 (no sharp cut-off); inconclusive means no clear call, values can overlap the other calls; inactive means mostly above about 0.92. This is one part of the list.

Assay: chemical genetic growth profiling, strain panel (AID 1159580);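 further: tested at 20 µM; growth read once vehicle control cultures reached saturation at 30 °C; 1 = growth at the plate median or of vehicle wells; lower values mean less growth of the strain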
Conditions: growth OD

Measured: normalized growth

O=C(c1ccc(Cl)cc1)N1CCN(c2ccc(C(F)(F)F)cn2)CC1
inactive: S. cerevisiae deletion strains, locus YAL013W, strain DEP1, active compounds read low 0.934 | S. cerevisiae deletion strains, locus YAR019C, strain CDC15, active compounds read low 0.973 | S. cerevisiae deletion strains, locus YBL105C, strain PKC1, active compounds read low 0.992 | S. cerevisiae deletion strains, locus YBR135W, strain CKS1, active compounds read low 0.997 | S. cerevisiae deletion strains, locus YBR136W, strain MEC1, active compounds read low 0.988 | S. cerevisiae deletion strains, locus YBR160W, strain CDC28, active compounds read low 0.973 | S. cerevisiae deletion strains, locus YDL017W, strain CDC7, active compounds read low 0.995 | S. cerevisiae deletion strains, locus YDL028C, strain MPS1, active compounds read low 0.968 | S. cerevisiae deletion strains, locus YDL101C, strain DUN1, active compounds read low 0.986 and 0.988 | S. cerevisiae deletion strains, locus YDL108W, strain KIN28, active compounds read low 0.979 | S. cerevisiae deletion strains, locus YDL132W, strain cdc53, active compounds read low 0.988 | S. cerevisiae deletion strains, locus YDL214C, strain PRR2, active compounds read low 0.937 | S. cerevisiae deletion strains, locus YDR052C, strain DBF4, active compounds read low 1 | S. cerevisiae deletion strains, locus YDR054C, strain cdc34, active compounds read low 0.978 | S. cerevisiae deletion strains, locus YDR150W, strain NUM1, active compounds read low 0.843 | S. cerevisiae deletion strains, locus YDR226W, strain ADK1, active compounds read low 0.979 | S. cerevisiae deletion strains, locus YDR477W, strain SNF1, active compounds read low 0.936 | S. cerevisiae deletion strains, locus YER123W, strain YCK3, active compounds read low 0.913 | S. cerevisiae deletion strains, locus YER133W, strain GLC7, active compounds read low 0.955 | S. cerevisiae deletion strains, locus YFL009W, strain cdc4, active compounds read low 0.967 | S. cerevisiae deletion strains, locus YFL029C, strain CAK1, active compounds read low 0.981 | S. cerevisiae deletion strains, locus YFR003C, strain YPI1, active compounds read low 0.993 | S. cerevisiae deletion strains, locus YFR019W, strain FAB1, active compounds read low 0.968 | S. cerevisiae deletion strains, locus YFR028C, strain CDC14, active compounds read low 0.978 | S. cerevisiae deletion strains, locus YGR040W, strain KSS1, active compounds read low 0.954 | S. cerevisiae deletion strains, locus YGR052W, strain FMP48, active compounds read low 0.978 | S. cerevisiae deletion strains, locus YGR078C, strain PAC10, active compounds read low 0.933 | S. cerevisiae deletion strains, locus YGR092W, strain DBF2, active compounds read low 0.89 | S. cerevisiae deletion strains, locus YHR079C, strain IRE1, active compounds read low 0.88 | S. cerevisiae deletion strains, locus YHR082C, strain KSP1, active compounds read low 0.96 | S. cerevisiae deletion strains, locus YHR087W, strain rtc3, active compounds read low 0.947 | S. cerevisiae deletion strains, locus YHR205W, strain SCH9, active compounds read low 0.857 | S. cerevisiae deletion strains, locus YIL147C, strain SLN1, active compounds read low 0.986 | S. cerevisiae deletion strains, locus YJL095W, strain BCK1, active compounds read low 0.892 | S. cerevisiae deletion strains, locus YJL128C, strain PBS2, active compounds read low 0.942 | S. cerevisiae deletion strains, locus YJL157C, strain FAR1, active compounds read low 0.979 | S. cerevisiae deletion strains, locus YJR016C, strain ILV3, active compounds read low 0.986 | S. cerevisiae deletion strains, locus YJR043C, strain POL32, active compounds read low 0.993 | S. cerevisiae deletion strains, locus YJR066W, strain TOR1 (second series), active compounds read low 0.974 | S. cerevisiae deletion strains, locus YJR066W, strain TOR1, active compounds read low 0.891 | S. cerevisiae deletion strains, locus YKL048C, strain ELM1, active compounds read low 0.963 | S. cerevisiae deletion strains, locus YKL067W, strain YNK1, active compounds read low 0.925 | S. cerevisiae deletion strains, locus YKL101W, strain HSL1, active compounds read low 0.911 | S. cerevisiae deletion strains, locus YKL193C, strain SDS22, active compounds read low 0.988 | S. cerevisiae deletion strains, locus YKL203C, strain TOR2, active compounds read low 1.02 | S. cerevisiae deletion strains, locus YLR039C, strain RIC1, active compounds read low 1.16 | S. cerevisiae deletion strains, locus YLR058C, strain SHM2 (second series), active compounds read low 0.974 | S. cerevisiae deletion strains, locus YLR133W, strain CKI1, active compounds read low 0.95 | S. cerevisiae deletion strains, locus YLR262C, strain YPT6, active compounds read low 1.1 | S. cerevisiae deletion strains, locus YLR403W, strain SFP1, active compounds read low 0.957 | S. cerevisiae deletion strains, locus YML070W, strain DAK1, active compounds read low 0.921 | S. cerevisiae deletion strains, locus YMR001C, strain CDC5, active compounds read low 0.977 | S. cerevisiae deletion strains, locus YMR205C, strain PFK2 (second series), active compounds read low 0.957 | S. cerevisiae deletion strains, locus YMR219W, strain ESC1, active compounds read low 0.958 | S. cerevisiae deletion strains, locus YMR263W, strain SAP30, active compounds read low 0.963 | S. cerevisiae deletion strains, locus YMR277W, strain FCP1, active compounds read low 0.962 | S. cerevisiae deletion strains, locus YNL006W, strain LST8, active compounds read low 0.983 | S. cerevisiae deletion strains, locus YNL020C, strain ARK1, active compounds read low 0.956 | S. cerevisiae deletion strains, locus YNL161W, strain CBK1, active compounds read low 0.994 | S. cerevisiae deletion strains, locus YNL183C, strain NPR1, active compounds read low 0.979 | S. cerevisiae deletion strains, locus YNL207W, strain RIO2, active compounds read low 0.985 | S. cerevisiae deletion strains, locus YNL222W, strain SSU72, active compounds read low 0.982 | S. cerevisiae deletion strains, locus YNL307C, strain MCK1 (second series), active compounds read low 0.931 | S. cerevisiae deletion strains, locus YNL322C, strain KRE1, active compounds read low 0.982 | S. cerevisiae deletion strains, locus YOL078W, strain AVO1, active compounds read low 0.982 | S. cerevisiae deletion strains, locus YOL136C, strain PFK27, active compounds read low 0.908 | S. cerevisiae deletion strains, locus YOR061W, strain CKA2, active compounds read low 0.965 | S. cerevisiae deletion strains, locus YOR119C, strain RIO1, active compounds read low 0.958 | S. cerevisiae deletion strains, locus YOR231W, strain MKK1, active compounds read low 0.853 | S. cerevisiae deletion strains, locus YOR329C, strain SCD5, active compounds read low 0.992 | S. cerevisiae deletion strains, locus YPL031C, strain PHO85, active compounds read low 0.941 | S. cerevisiae deletion strains, locus YPL055C, strain LGE1, active compounds read low 0.919 | S. cerevisiae deletion strains, locus YPL153C, strain RAD53, active compounds read low 0.93 | S. cerevisiae deletion strains, locus YPL204W, strain HRR25, active compounds read low 0.963 | S. cerevisiae deletion strains, locus YPL209C, strain IPL1, active compounds read low 0.991 | S. cerevisiae deletion strains, locus YPL241C, strain CIN2, active compounds read low 1.01 | S. cerevisiae deletion strains, locus YPR025C, strain CCL1, active compounds read low 0.987 | S. cerevisiae deletion strains, locus YPR106W, strain ISR1, active compounds read low 0.975 | S. cerevisiae deletion strains, locus YPR111W, strain DBF20, active compounds read low 0.955 | S. cerevisiae deletion strains, locus YPR135W, strain CTF4, active compounds read low 0.671 | S. cerevisiae deletion strains, strain NNK1, active compounds read low 0.977 | S. cerevisiae deletion strains, strain TSCII, active compounds read low 0.972
active: S. cerevisiae deletion strains, locus YBR229C, strain ROT2, active compounds read low 0.824 | S. cerevisiae deletion strains, locus YEL061C, strain CIN8, active compounds read low 0.8 | S. cerevisiae deletion strains, locus YGR229C, strain SMI1, active compounds read low 0.551 | S. cerevisiae deletion strains, locus YHR030C, strain SLT2, active compounds read low 0.0888 and 0.729 | S. cerevisiae deletion strains, locus YJR075W, strain HOC1, active compounds read low 1.11 [resistant] | S. cerevisiae deletion strains, locus YLR085C, strain ARP6, active compounds read low 0.436 | S. cerevisiae deletion strains, locus YLR113W, strain HOG1, active compounds read low 0.813 | S. cerevisiae deletion strains, locus YML094W, strain GIM5, active compounds read low 0.802 | S. cerevisiae deletion strains, locus YMR307W, strain GAS1, active compounds read low 0.272 | S. cerevisiae deletion strains, locus YNL153C, strain GIM3, active compounds read low 0.911 | S. cerevisiae deletion strains, locus YNL298W, strain CLA4 (second series), active compounds read low 0.563 | S. cerevisiae deletion strains, locus YNR030W, strain Alg12, active compounds read low 0.861 | S. cerevisiae deletion strains, locus YOL006C, strain TOP1, active compounds read low 0.661 | S. cerevisiae deletion strains, locus YPL256C, strain CLN2, active compounds read low 0.8 | S. cerevisiae strains, strain wild type, active compounds read low 0.862
